Records with an inconclusive call do not appear. Active and inactive are the calls of the source. Unless noted, calls follow the shape of the full dose curve.
Key:
[1] = qHTS assay to identify small molecule antagonists of the peroxisome proliferator-activated receptor delta (PPARd) signaling pathway - cell viability counter screen (AID 743213; active = well fitted curve in the direction sought with a large enough effect in the repeat runs; an effect the other way counts as inactive or inconclusive; also: % is scaled to controls: 0 for no effect and ±100 for the full control effect; nearly all actives have a fitted effect of over 50% in size)
In short: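 Agonist-stimulated (L165041, 300 nM final) HEK293H PPARd UAS-bla cells are exposed to compounds for 17 h at 37 C, and ATP-based luminescence (CellTiter-Glo) from the same wells reports cytotoxicity.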

[2] = qHTS assay to identify small molecule agonists of the farnesoid-X-receptor (FXR) signaling pathway - cell viability counter screen (AID 743218; active = well fitted curve in the direction sought with a large enough effect in the repeat runs; an effect the other way counts as inactive or inconclusive; also: % is scaled to controls: 0 for no effect and ±100 for the full control effect; nearly all actives have a fitted effect of over 45% in size)
In short: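 Quantitative HTS counter screen measuring ATP-based viability via CellTiter-Glo luminescence in HEK 293T cells carrying a UAS-driven beta-lactamase reporter, after 16 h compound exposure at 37 C.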

[3] = qHTS assay to identify small molecule antagonists of the farnesoid-X-receptor (FXR) signaling pathway - cell viability counter screen (AID 743221; active = well fitted cell-killing curve with a large enough effect in the repeat runs, not every such curve was filed as active; also: % is scaled to controls: 0 for no effect and ±100 for the full control effect; nearly all actives have a fitted effect of over 50% in size)
In short: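 HEK 293T FXR-bla cells, 5 h pre-incubation; compound + CDCA 50 uM final, 16 h, 37 C; beta-lactamase FRET read first, then CellTiter-Glo luminescence, 30 min RT.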

[4] = molecular target: Vitamin D3 receptor (Homo sapiens) (UniProt P11473); assay: qHTS assay to identify small molecule agonists of the vitamin D receptor (VDR) signaling pathway (AID 743222); also: % is scaled to controls: 0 for no effect and ±100 for the full control effect
In short: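 Tox21 cell reporter format: VDR-bla line, 16 h compound exposure in 5% CO2 at 37C, then fluorescence intensity after 2 h with LiveBLAzer B/G FRET substrate.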

[5] = molecular target: Vitamin D3 receptor (Homo sapiens) (UniProt P11473); assay: qHTS assay to identify small molecule antagonists of the vitamin D receptor (VDR) signaling pathway (AID 743223; active = well fitted inhibition curve with a large enough effect in the signal ratio in the repeat runs, not every such curve was filed as active; the % refers to the signal ratio; also: % is scaled to controls: 0 for no effect and ±100 for the full control effect)
In short: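 Beta-lactamase reporter read-out: FRET substrate fluorescence after 2 h at room temperature, following 16 h exposure of VDR-bla cells to test compound plus 3 nM (final) 1alpha,25-dihydroxyvitamin D3 agonist at 37C.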

[6] = qHTS assay to identify small molecule agonists of the vitamin D receptor (VDR) signaling pathway - cell viability counter screen (AID 743224; active = well fitted curve in the direction sought with a large enough effect in the repeat runs; an effect the other way counts as inactive or inconclusive; also: series mostly up to about 63 µM; % is scaled to controls: 0 for no effect and ±100 for the full control effect; nearly all actives have a fitted effect of over 50% in size)
In short: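 CellTiter-Glo viability readout on VDR-bla cells, measured after 16 h of compound treatment at 37C in the same wells.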

[7] = qHTS assay to identify small molecule antagonists of the vitamin D receptor (VDR) signaling pathway - cell viability counter screen (AID 743225; active = well fitted curve in the direction sought with a large enough effect in the repeat runs; an effect the other way counts as inactive or inconclusive; also: % is scaled to controls: 0 for no effect and ±100 for the full control effect; nearly all actives have a fitted effect of over 50% in size)
In short: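 Viability counter screen run in the same wells as the beta-lactamase reporter assay: HEK 293T VDR-UAS-bla cells, 16 h compound exposure at 37C with 3 nM (final) 1-alpha,25-dihydroxyvitamin D3. CellTiter-Glo luminescence, 30 min, room temperature.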

[8] = qHTS assay to identify small molecule agonists of the NFkB signaling pathway (AID 1159509; active = well fitted curve in the direction sought with a large enough effect in the signal ratio in the repeat runs, not every such curve was filed as active; the % refers to the signal ratio; also: series mostly up to about 61 µM; % is scaled to controls: 0 for no effect and ±100 for the full control effect)
In short: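 Readout: FRET fluorescence, 405 nm excitation, 460/530 nm emission; beta-lactamase expression disrupts FRET. Cells: ME-180 stably carrying NF-kB-driven bla reporter. Compound exposure 5 hr, 37 C, 5% CO2.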

[9] = qHTS assay to identify small molecule agonists of the NFkB signaling pathway - cell viability counter screen (AID 1159515); also: series mostly up to about 61 µM; % is scaled to controls: 0 for no effect and ±100 for the full control effect; nearly all actives have a fitted effect of over 55% in size
In short: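 Tox21 library compounds were tested for cytotoxicity against NFkB-bla ME-180 cells during a 5 hr exposure at 37 C. CellTiter-Glo luminescence served as the viability read-out.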

[10] = qHTS assay to identify small molecule agonists of the endoplasmic reticulum stress response signaling pathway - cell viability counter screen (AID 1159517)
In short: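 After overnight attachment, ESRE-bla HeLa cells were treated with Tox21 library compounds for 5 hr. CellTiter-Glo luminescence, read 30 min post-addition at room temperature, reported viability.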

[11] = qHTS assay to identify small molecule antagonists of the retinoid-related orphan receptor gamma (ROR-gamma) signaling pathway - cell viability counter screen (AID 1159520; active = well fitted curve in the direction sought with a large enough effect in the repeat runs; an effect the other way counts as inactive or inconclusive)
In short: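 Cytotoxicity was read from cellular ATP (CellTiter-Glo luminescence) after 16 hr at 37 C with 1 uM doxycycline induction. The inducer was added 2 hr after compound transfer to Tet-on ROR gamma CHO cells.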

[12] = molecular target: Nuclear receptor ROR-gamma (Homo sapiens) (UniProt P51449); assay: qHTS assay to identify small molecule antagonists of the retinoid-related orphan receptor gamma (ROR-gamma) signaling pathway (AID 1159521; active = well fitted curve in the direction sought with a large enough effect in the repeat runs; an effect the other way counts as inactive or inconclusive)
In short: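 Luminescence readout (ONE-Glo, 30 min RT) after 16 h doxycycline induction; loss of signal scored as antagonism. CHO cells with TET-inducible RORγ and RORE-LUC reporter; compounds added 2 h before 1 uM final doxycycline.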

[13] = qHTS assay to identify small molecule agonists of the AP-1 signaling pathway - cell viability counter screen (AID 1159525); also: nearly all actives have a fitted effect of over 55% in size
In short: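 Intracellular ATP by Cell Titer Glo luminescence (30 min, RT) in the same ME-180 AP-1-bla wells after the 5 h compound exposure at 37 °C. Normalised to tetra n-octyl ammonium bromide and DMSO controls.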

[14] = qHTS assay to identify small molecule agonists of the AP-1 signaling pathway (AID 1159526); also: % is scaled to controls: 0 for no effect and ±100 for the full control effect
[15] = molecular target: Retinoic acid receptor RXR-alpha (Homo sapiens) (UniProt P19793); assay: qHTS assay to identify small molecule agonists of the RXR signaling pathway (AID 1159527); also: % is scaled to controls: 0 for no effect and ±100 for the full control effect; nearly all actives have a fitted effect of over 35% in size
In short: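 Agonist mode; 9-cis retinoic acid positive control. HEK 293T UAS-bla reporter cells, 2% charcoal-stripped FBS, 16 hr compound exposure at 37 C/5% CO2. LiveBLAzer B/G FRET substrate 2 hr RT; ex 405, em 460/530 nm.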

[16] = molecular target: Peroxisome proliferator-activated receptor delta (Homo sapiens) (UniProt Q03181); assay: qHTS assay to identify small molecule agonists of the peroxisome proliferator-activated receptor delta (PPARd) signaling pathway (AID 743212)
In short: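 Steps: seed PPARd-bla HEK293H cells; incubate 5 h, 37 C, 5% CO2; add compounds in DMSO; incubate, 37 C; add LiveBLAzer B/G FRET substrate; hold 2 h at room temperature; measure fluorescence.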

[17] = molecular target: Peroxisome proliferator-activated receptor delta (Homo sapiens) (UniProt Q03181); assay: qHTS assay to identify small molecule antagonists of the peroxisome proliferator-activated receptor delta (PPARd) signaling pathway (AID 743215; active = well fitted inhibition curve with a large enough effect in the signal ratio in the repeat runs, not every such curve was filed as active; the % refers to the signal ratio)
In short: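 Here, a reporter line (HEK293H, beta-lactamase under a UAS) measures PPARd signaling. Compounds are tested against agonist L165041 at 300 nM final concentration over 17 h at 37 C, with fluorescence read after substrate.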

[18] = molecular target: Bile acid receptor (Homo sapiens) (UniProt Q96RI1); assay: qHTS assay to identify small molecule agonists of the farnesoid-X-receptor (FXR) signaling pathway (AID 743220; active = well fitted activation curve with a large enough effect in the signal ratio in the repeat runs, not every such curve was filed as active; the % refers to the signal ratio; also: % is scaled to controls: 0 for no effect and ±100 for the full control effect)
In short: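 FXR-UAS-bla HEK 293T cells carrying a UAS-driven beta-lactamase reporter were plated for 5 h at 37C/5% CO2, then exposed to DMSO-dissolved Tox21 10K compounds for 16 h at 37C. A LiveBLAzer B/G FRET substrate was loaded for 2 h at room temperature before fluorescence reading.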

[19] = molecular target: Bile acid receptor (Homo sapiens) (UniProt Q96RI1); assay: qHTS assay to identify small molecule antagonists of the farnesoid-X-receptor (FXR) signaling pathway (AID 743217; active = well fitted inhibition curve with a large enough effect in the signal ratio in the repeat runs, not every such curve was filed as active; the % refers to the signal ratio; also: % is scaled to controls: 0 for no effect and ±100 for the full control effect)
In short: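 Test compounds are pin-transferred onto FXR-bla HEK 293T cells, then chenodeoxycholic acid is added at 50 uM final. After 16 h at 37 °C, LiveBLAzer B/G substrate is applied for 2 h at room temperature and fluorescence read.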

[20] = qHTS assay to identify small molecule agonists of the endoplasmic reticulum stress response signaling pathway (AID 1159516; active = well fitted activation curve with a large enough effect in the signal ratio in the repeat runs, not every such curve was filed as active; the % refers to the signal ratio; also: % is scaled to controls: 0 for no effect and ±100 for the full control effect)
In short: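 Fluorescence at 460 and 530 nm (405 nm excitation) reports beta-lactamase from an ER stress response element in HeLa cells treated 5 hr at 37 C.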

Sequence of Retinoic acid receptor RXR-alpha (Homo sapiens) (P19793 whole entry, looked up): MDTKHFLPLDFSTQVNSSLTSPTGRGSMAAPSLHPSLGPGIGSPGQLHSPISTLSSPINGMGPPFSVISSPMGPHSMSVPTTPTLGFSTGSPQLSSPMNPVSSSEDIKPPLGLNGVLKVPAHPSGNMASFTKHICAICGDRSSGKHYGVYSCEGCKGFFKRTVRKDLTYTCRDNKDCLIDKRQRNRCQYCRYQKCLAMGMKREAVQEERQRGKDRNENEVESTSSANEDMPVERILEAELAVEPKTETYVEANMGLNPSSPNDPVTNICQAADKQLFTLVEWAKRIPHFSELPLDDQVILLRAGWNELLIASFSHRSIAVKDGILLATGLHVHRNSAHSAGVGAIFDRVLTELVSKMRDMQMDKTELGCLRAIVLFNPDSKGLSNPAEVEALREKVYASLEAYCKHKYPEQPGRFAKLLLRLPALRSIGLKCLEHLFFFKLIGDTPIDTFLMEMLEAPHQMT
Sequence of Peroxisome proliferator-activated receptor delta (Homo sapiens) (Q03181 whole entry, looked up): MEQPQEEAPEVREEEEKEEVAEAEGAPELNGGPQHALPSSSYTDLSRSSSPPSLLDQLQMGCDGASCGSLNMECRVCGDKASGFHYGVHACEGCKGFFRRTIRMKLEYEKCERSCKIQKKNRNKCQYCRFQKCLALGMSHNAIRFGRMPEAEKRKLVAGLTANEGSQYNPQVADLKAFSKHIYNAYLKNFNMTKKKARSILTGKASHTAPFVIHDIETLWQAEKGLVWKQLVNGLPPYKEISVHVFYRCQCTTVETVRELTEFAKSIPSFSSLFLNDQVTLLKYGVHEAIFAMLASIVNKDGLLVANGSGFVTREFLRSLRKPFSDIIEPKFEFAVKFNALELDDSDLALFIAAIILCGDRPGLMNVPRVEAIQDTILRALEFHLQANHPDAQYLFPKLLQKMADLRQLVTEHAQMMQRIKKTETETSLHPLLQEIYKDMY
Sequence of Bile acid receptor (Homo sapiens) (Q96RI1 whole entry, looked up): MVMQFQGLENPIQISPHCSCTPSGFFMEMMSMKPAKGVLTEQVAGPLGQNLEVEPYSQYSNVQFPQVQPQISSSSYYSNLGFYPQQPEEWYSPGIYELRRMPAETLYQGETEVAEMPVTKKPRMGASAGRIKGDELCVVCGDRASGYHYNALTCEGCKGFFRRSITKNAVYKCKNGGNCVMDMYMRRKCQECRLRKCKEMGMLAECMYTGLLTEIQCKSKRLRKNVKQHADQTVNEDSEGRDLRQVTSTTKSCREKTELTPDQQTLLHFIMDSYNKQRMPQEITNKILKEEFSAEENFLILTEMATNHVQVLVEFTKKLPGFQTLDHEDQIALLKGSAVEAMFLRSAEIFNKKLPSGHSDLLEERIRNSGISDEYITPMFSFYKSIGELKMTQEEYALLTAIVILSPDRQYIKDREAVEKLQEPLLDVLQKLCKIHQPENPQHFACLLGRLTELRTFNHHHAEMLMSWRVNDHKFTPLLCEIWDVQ
Sequence of Vitamin D3 receptor (Homo sapiens) (P11473 whole entry, looked up): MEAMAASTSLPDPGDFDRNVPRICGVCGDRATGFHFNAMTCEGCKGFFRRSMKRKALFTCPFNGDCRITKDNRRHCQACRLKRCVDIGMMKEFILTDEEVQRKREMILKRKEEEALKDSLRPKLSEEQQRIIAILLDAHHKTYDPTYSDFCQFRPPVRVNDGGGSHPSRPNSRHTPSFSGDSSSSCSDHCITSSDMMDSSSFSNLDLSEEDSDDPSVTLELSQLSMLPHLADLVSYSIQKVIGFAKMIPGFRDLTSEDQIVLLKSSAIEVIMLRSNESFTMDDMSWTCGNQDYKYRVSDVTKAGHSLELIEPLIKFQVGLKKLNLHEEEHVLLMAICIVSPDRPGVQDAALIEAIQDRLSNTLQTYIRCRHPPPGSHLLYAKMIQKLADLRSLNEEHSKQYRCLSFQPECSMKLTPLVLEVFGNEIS

CCCCC/C=C/CC(=O)OC
inactive: outcome [1] | Potency [2] | outcome [3] | outcome [4] | outcome [5] | outcome [6] | outcome [7] | outcome [8] | outcome [9] | outcome [10] | outcome [11] | outcome [12] | outcome [13] | outcome [14] | Potency [15]

CCCCC(=O)N(C)C
inactive: outcome [16] | outcome [1] | outcome [17] | Potency [2] | outcome [3] | outcome [4] | outcome [5] | outcome [6] | outcome [7] | outcome [8] | outcome [9] | outcome [10] | outcome [11] | outcome [12] | outcome [13] | outcome [14] | Potency [15]

CCCCCC(=O)OCC
inactive: outcome [1] | Potency [2] | outcome [18] | outcome [3] | outcome [4] | outcome [5] | outcome [6] | outcome [7] | outcome [8] | outcome [9] | outcome [10] | outcome [11] | outcome [12] | outcome [13] | outcome [14] | Potency [15]

O=CN1CCOCC1
inactive: outcome [16] | outcome [1] | outcome [17] | outcome [6] | outcome [7] | outcome [8] | outcome [9] | outcome [10] | outcome [11] | outcome [12] | outcome [13] | outcome [14] | Potency [15]

C=CCOc1cc(Cl)ccc1C(=O)NCCN(CC)CC
inactive: outcome [17] | Potency [2] | outcome [4] | outcome [5] | outcome [6] | outcome [7] | outcome [8] | outcome [9] | outcome [10] | outcome [11] | outcome [12] | outcome [13] | outcome [14]

O=C(CN1CCN(Cc2ccc3c(c2)OCO3)CC1)N1c2ccccc2Sc2ccccc21
inactive: outcome [1] | Potency [2] | outcome [3] | outcome [4] | outcome [5] | outcome [6] | outcome [7] | outcome [8] | outcome [9] | outcome [10] | outcome [11] | outcome [13] | outcome [14] | Potency [15]

CC(C)(C)c1ccc(C=O)cc1
inactive: outcome [16] | outcome [1] | outcome [17] | outcome [3] | outcome [4] | outcome [5] | outcome [6] | outcome [8] | outcome [9] | outcome [10] | outcome [11] | outcome [13] | outcome [14] | Potency [15]

Oc1ccccc1Cc1ccccc1O
inactive: outcome [16] | outcome [1] | Potency [2] | outcome [3] | outcome [4] | outcome [7] | outcome [8] | outcome [9] | outcome [10] | outcome [11] | outcome [12] | outcome [13] | outcome [14] | Potency [15]

O=CO
inactive: viability change, negative = cytotoxic [1] 11.9% [at 6.26 µM] | activity change, negative = inhibition [19] -0.433% [at 5.95 µM] | viability change, negative = cytotoxic [2] 0.465% [at 5.95 µM] | activation [18] -0.16% [at 5.95 µM] | activity change, negative = cytotoxicity [3] -2.88% [at 5.95 µM] | activation [4] -1.04% [at 6.01 µM] | activity change, negative = inhibition [5] 3.44% [at 6.95 µM] | activity change, negative = cytotoxicity [6] -15.6% [at 5.95 µM] | viability change, negative = cytotoxic [7] 3.57% [at 6.95 µM] | activation [8] -0.32% [at 6.95 µM] | activity, negative = cytotoxic [9] -18.4% [at 6.95 µM] | activation [20] -2.58% [at 6.95 µM] | activity, negative = cytotoxicity [11] 0.77% [at 8.39 µM] | viability change, negative = cytotoxic [13] 1.49% [at 6.97 µM] | activation [14] 1.24% [at 6.97 µM] | activation [15] 1.02% [at 6.98 µM]

CN=C(NC#N)NCCSCc1csc(N=C(N)N)n1
inactive: outcome [16] | outcome [1] | outcome [17] | Potency [2] | outcome [3] | outcome [4] | outcome [6] | outcome [8] | outcome [9] | outcome [10] | outcome [11] | outcome [12] | outcome [13] | outcome [14] | Potency [15]

O=C(O)c1ccc(OCCN2CCCCC2)cc1
inactive: outcome [1] | outcome [17] | Potency [2] | outcome [4] | outcome [5] | outcome [6] | outcome [7] | outcome [8] | outcome [9] | outcome [10] | outcome [11] | outcome [12] | outcome [13] | outcome [14] | Potency [15]

C=CCOCC(O)CCl (stereo not given)
inactive: outcome [16] | outcome [1] | outcome [17] | outcome [4] | outcome [5] | outcome [6] | outcome [8] | outcome [9] | outcome [10] | outcome [11] | outcome [12] | outcome [13] | outcome [14] | Potency [15]

CCc1nccnc1C
inactive: outcome [16] | outcome [1] | outcome [17] | outcome [19] | Potency [2] | outcome [18] | outcome [4] | outcome [6] | outcome [7] | outcome [8] | outcome [20] | outcome [10] | outcome [11] | outcome [12] | outcome [13] | outcome [14] | Potency [15]

CCS(=O)(=O)CCn1c([N+](=O)[O-])cnc1C
inactive: outcome [16] | outcome [1] | outcome [3] | outcome [4] | outcome [5] | outcome [6] | outcome [7] | outcome [8] | outcome [9] | outcome [10] | outcome [11] | outcome [12] | outcome [13] | outcome [14]

CCCCOC(=O)C(C)OC(=O)CCC (stereo not given)
inactive: outcome [16] | outcome [1] | outcome [17] | Potency [2] | outcome [4] | outcome [6] | outcome [8] | outcome [9] | outcome [11] | outcome [12] | outcome [13] | outcome [14] | Potency [15]

Nc1ccnc(=O)[nH]1
inactive: outcome [16] | outcome [1] | outcome [17] | Potency [2] | outcome [4] | outcome [6] | outcome [8] | outcome [9] | outcome [10] | outcome [11] | outcome [12] | outcome [13] | outcome [14] | Potency [15]

C=CCOc1c(Br)cc(C(C)(C)c2cc(Br)c(OCC=C)c(Br)c2)cc1Br
inactive: outcome [1] | outcome [19] | Potency [2] | outcome [18] | outcome [3] | outcome [4] | outcome [6] | outcome [7] | outcome [8] | outcome [9] | outcome [10] | outcome [11] | outcome [13] | outcome [14]

O=C1NC2NC(=O)NC2N1 (stereo not given)
inactive: outcome [16] | outcome [1] | outcome [17] | outcome [19] | Potency [2] | outcome [18] | outcome [4] | outcome [5] | outcome [6] | outcome [8] | outcome [9] | outcome [10] | outcome [11] | outcome [12] | outcome [13] | outcome [14] | Potency [15]
